Among the data in PubChem BioAssay (NCI) are growth values, retold here.

Compounds without any hit were thinned out: in the full panel of roughly 83,000, 20% have a hit.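 Treatment: one concentration, 48 hours, 96-well format. Scoring: percent growth, with anything below 10 considered active.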 A number with no mark means an inactive call. The source made the active and inactive calls.

Common to all, as to test: NCI-60 one-dose screen, 48 h (100 = growth as untreated, 0 = no growth, -100 = all killed)
One test has as its system HOP-62 NSCLC. To be noted: 10 µM unless noted.
Another test relates to NCI-H460 lung. To be noted: 10 µM unless noted.
In a further test the test system is HOP-92 NSCLC. To be noted: 10 µM unless noted.
In the next test the test system is NCI-H522 lung. The conditions noted are these: 10 µM.
The next test relates to A549/ATCC NSCLC. To be noted: 10 µM unless noted.
A further test has as its system 786-0 renal. The conditions noted are these: 10 µM unless noted.
The test system of a further test is COLO 205 colon. The conditions noted are these: 10 µM unless noted.
In the next test the test system is NCI-H322M lung. The conditions noted are these: 10 µM unless noted.

For `O=[N+]([O-])c1cc2c(cc1Br)C1C(C3C2C(Cl)(Cl)C(Cl)=C(Cl)C3(Cl)Cl)C(Cl)(Cl)C(Cl)=C(Cl)C1(Cl)Cl` (centres undefined), the growth in the test on HOP-62 NSCLC was 92.2%; with NCI-H460 lung, 107%; in the test on HOP-92 NSCLC, 100%; in the test with NCI-H522 lung, 83.1%; in the test with A549/ATCC NSCLC, 95.7%; with 786-0 renal it was 89.9%. Moreover, the growth in the test on COLO 205 colon is 110%.

With `O=C1CC2c3cc(-c4cc5ccccc5o4)ccc3CCN2C(=O)N1c1ccccc1` (centres undefined), the growth in the test on HOP-62 NSCLC was 82.9%; with NCI-H460 lung it was 87.6%; in the test with HOP-92 NSCLC, 47.2%; in the test with NCI-H522 lung it was 69.9%; in the test on A549/ATCC NSCLC it was 80%; in the test on 786-0 renal, 92.8%. In the test on COLO 205 colon, the growth was 96.2%.

As for `ONc1nc(NO)c2[nH]cnc2n1`, the growth was 83.9% with HOP-62 NSCLC; 86.7% with NCI-H460 lung; 80.8% with HOP-92 NSCLC; 97% in the test with NCI-H522 lung; 101% with A549/ATCC NSCLC; 86.9% in the test with 786-0 renal. For the same molecule, the growth in the test with COLO 205 colon was 112%.

On to `FC(F)(F)c1cc(CNc2nc(Cl)ncc2Br)cc(C(F)(F)F)c1`, for which the growth in the test with HOP-62 NSCLC is 90.5%; in the test with NCI-H460 lung, 95.6%; with NCI-H522 lung it was 62.3%; in the test with A549/ATCC NSCLC it was 83%; in the test on 786-0 renal, 84.6%; with COLO 205 colon, 103%.

Turning to `O/N=C/c1cccs1`, the growth in the test on HOP-62 NSCLC is 94.3%; in the test with NCI-H460 lung it was 108%; in the test on HOP-92 NSCLC it was 94%; in the test on NCI-H522 lung it was 106%; in the test on A549/ATCC NSCLC, 98%; with 786-0 renal it was 102%. For the same molecule, in the test with COLO 205 colon, the growth was 119%.

Take `COC(=O)C1C2CC3c4[nH]c5cc(OC)ccc5c4CCN3CC2CC(OC2CCCCO2)C1OC` (centres undefined): the growth was 102% in the test on NCI-H322M lung; 108% in the test with HOP-62 NSCLC; 107% in the test on NCI-H460 lung; 93.6% in the test on NCI-H522 lung; 95.7% in the test on A549/ATCC NSCLC; 101% in the test on 786-0 renal. Moreover, in the test with COLO 205 colon, the growth was 109%.

In the case of `Cc1cc[n+](CCc2ccccc2)cc1`, the growth in the test with A549/ATCC NSCLC was 89.4%.

Turning to `CCCCC(=O)N/N=C/c1cc(I)cc(I)c1O`, the growth was 42.5% with HOP-62 NSCLC; 28.1% in the test with NCI-H460 lung; 48.7% in the test on HOP-92 NSCLC; 60.5% in the test with NCI-H522 lung; 46.6% with A549/ATCC NSCLC; 56.9% in the test with 786-0 renal. The growth with COLO 205 colon is 57%.

Regarding `CC(=O)c1cc(C)c(OC(=O)c2ccccc2)c(C)c1`, the growth in the test on NCI-H322M lung was 119%; in the test on HOP-62 NSCLC, 96.8%; with 786-0 renal it was 100%; in the test on COLO 205 colon it was 93.9%.

Regarding `COc1nc2c(cc1S(=O)(=O)c1ccccc1)CCc1c-2cnn1-c1ccccc1Cl`, the growth is 69.9% in the test with HOP-62 NSCLC; 67% with NCI-H460 lung; -1.3% (active) in the test on HOP-92 NSCLC; 15.3% with NCI-H522 lung; 47.1% with A549/ATCC NSCLC; 51.6% in the test with 786-0 renal. Besides, the growth with COLO 205 colon was 70.4%.

`COc1ncc(F)c(OC)n1`: the growth was 94.3% in the test on HOP-62 NSCLC; 87% in the test with HOP-92 NSCLC; 97.5% in the test with NCI-H522 lung; 99.8% with A549/ATCC NSCLC; 102% in the test on 786-0 renal; 110% in the test on COLO 205 colon.

As for `OC[C@@H](O)[C@@H](O)CO`, the growth is 105% with NCI-H322M lung; 126% with HOP-62 NSCLC; 107% in the test with NCI-H460 lung; 96.6% in the test with NCI-H522 lung; 104% with A549/ATCC NSCLC; 104% in the test on 786-0 renal. Moreover, the growth with COLO 205 colon is 111%.

`OB(O)c1ccccc1`: the growth in the test with NCI-H322M lung was 111%; with NCI-H460 lung, 110%; in the test with HOP-92 NSCLC it was 112%; with NCI-H522 lung it was 103%; in the test on A549/ATCC NSCLC, 98.5%; with 786-0 renal it was 103%. Moreover, in the test with COLO 205 colon, the growth is 116%.

Consider `CCOC(=O)n1cc(C2=C(c3cn(C)c4ccccc34)COC2=O)c2ccccc21`, for which the growth with NCI-H322M lung is 47.4%; in the test with HOP-92 NSCLC, 37.9%; in the test on A549/ATCC NSCLC, 22.6%; with 786-0 renal, 27.5%; in the test on COLO 205 colon it was -31.2% (active).

Take `CN1CCN(CCCn2c3c(sc4ncccc43)c(=O)n3nnc(-c4ccccc4)c23)CC1`: the growth is -75.8% (active) in the test on HOP-62 NSCLC; 59.6% with HOP-92 NSCLC; -73.5% (active) in the test with NCI-H522 lung; -74.7% (active) in the test on A549/ATCC NSCLC; 95.4% with 786-0 renal; 63.6% in the test on COLO 205 colon.

Turning to `CON=C1C[C@]2(C[C@@H]3C[C@@H](C/C=C(\C)C[C@@H](C)/C=C/C=C4\CO[C@@H]5[C@H](O)C(C)=C[C@@H](C(=O)O3)[C@]45O)O2)O[C@H](/C(C)=C/C(C)C)[C@H]1C`, the growth in the test on NCI-H322M lung is 72.1%; in the test on HOP-62 NSCLC, 76.5%; in the test on HOP-92 NSCLC, 24.8%; in the test on NCI-H522 lung it was 50.5%; in the test with A549/ATCC NSCLC, 48.7%; with 786-0 renal it was 65.5%. The growth in the test on COLO 205 colon is 59.1%.

As to `Nc1nc(N)c(N=Nc2c(Br)cc(S(N)(=O)=O)cc2Br)c(N)n1`, the growth in the test on HOP-62 NSCLC was 103%; in the test on HOP-92 NSCLC, 85%; in the test on NCI-H522 lung it was 97.9%; in the test on A549/ATCC NSCLC, 97.4%; in the test with 786-0 renal, 106%; in the test on COLO 205 colon it was 104%.
